Our source for the outcome and AC50 values is PubChem BioAssay (EPA / NIEHS).

Where “and” joins values, the source holds several entries; their conditions need not be identical. Equal entries are not always repeated. Results filed as inconclusive are left out. More than one record can exist for a structure, and the calls need not agree. Calls of active or inactive are those of the source. How the source made its calls, unless noted: active means hit-call score of the fitted dose curve at least 0.9, where 1 is the maximum; inactive means score below 0.9.

Read-out in one assay: KRT18 (gene 3875)
Kind of assay: BSK_BE3C_Keratin818: BioMAP Diversity Plus: BE3C Assay for Keratin 818 Biomarker Activity (AID 2284282). The settings on record: primary human bronchial epithelial cells. The method in brief: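 Chemicals are added to human lung bronchial epithelial primary cells (BE3C system) and incubated 24 h. Keratin 8/18 is then measured by ELISA, with parallel SRB total-protein staining gauging overt cytotoxicity.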

Read-out in assay [1]: Matrix Metallopeptidase 9 (MMP9), MMP9 (gene 4318)
The assay is described as follows: BSK_BE3C_MMP9: BioMAP Diversity Plus: BE3C Assay for Matrix Metallopeptidase 9 (MMP9) Biomarker Activity (AID 2284283). The settings on record: primary human bronchial epithelial cells. The method in brief: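 ELISA read-out of MMP-9 after 24 h compound exposure of human lung bronchial epithelial primary cells (BE3C). Fit in gain direction vs DMSO negative control; total protein by SRB in parallel cultures flagged overt cytotoxicity.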

Read-out in assay [2]: Plasminogen activator inhibitor-1 (PAI1), SERPINE1 (gene 5054)
The assay is described as follows: BSK_CASM3C_PAI1: BioMAP Diversity Plus: CASM3C Assay for Plasminogen activator inhibitor-1 (PAI1) Biomarker Activity (AID 2284284).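 Further: PAI-1 protein level measured by ELISA 24 h after dosing.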 The settings on record: primary human coronary artery smooth muscle cells.

Read-out in assay [3]: Monocyte Chemoattractant Protein-1 (MCP1), CCL2 (gene 6347)
Kind of assay: BSK_hDFCGF_MCP1: BioMAP Diversity Plus: hDFCGF Assay for Monocyte Chemoattractant Protein-1 (MCP1) Biomarker Activity (AID 2284285). The settings on record: primary human foreskin fibroblasts. The method in brief:
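Human foreskin fibroblasts (hDFCGF system) were exposed to compound and secreted MCP-1 was measured by ELISA after 24 hours. Activity was fitted relative to DMSO. Cytotoxicity was checked by SRB total-protein staining in parallel cultures.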

Read-out in assay [4]: Intercellular Adhesion Molecule 1 (ICAM1), ICAM1 (gene 3383)
Kind of assay: BSK_hDFCGF_ICAM1: BioMAP Diversity Plus: hDFCGF Assay for Intercellular Adhesion Molecule 1 (ICAM1) Biomarker Activity (AID 2284287). The settings on record: primary human foreskin fibroblasts. The method in brief:
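Primary human foreskin fibroblasts (hDFCGF system) dosed with chemical; ICAM-1 quantified by ELISA at 24 h relative to DMSO. Parallel SRB total-protein staining to assess overt cytotoxicity.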

Read-out in assay [5]: TIMP metallopeptidase inhibitor 2 (TIMP2), TIMP2 (gene 7077)
The assay is described as follows: BSK_hDFCGF_TIMP2: BioMAP Diversity Plus: hDFCGF Assay for TIMP metallopeptidase inhibitor 2 (TIMP2) Biomarker Activity (AID 2284289). The settings on record: primary human foreskin fibroblasts. The method in brief:
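Primary human foreskin fibroblasts in the hDFCGF system, dosed for 24 h; TIMP-2 level measured by ELISA, fitted in the positive direction against DMSO; cytotoxicity checked in parallel by sulforhodamine B total protein staining.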

Read-out in assay [6]: Thrombomodulin, THBD (gene 7056)
The assay is described as follows: BSK_LPS_Thrombomodulin: BioMAP Diversity Plus: LPS Assay for Thrombomodulin Biomarker Activity (AID 2284296). The settings on record: primary human HUVEC with PBMC. The gist of the method:
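Human umbilical vein endothelial cells co-cultured with PBMC and stimulated with LPS; cell-surface thrombomodulin measured by ELISA 24 hours after compound. Gain or loss versus DMSO; cytotoxicity checked by SRB staining in parallel cultures.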

Assay [7] is described as follows: IUF_NPC2c_oligodendrocyte_migration_120hr: Leibniz Research Institute for Environmental Medicine (IUF) 120-hour Neural Progenitor Cell Migration Assay for Oligodendrocyte Migration (NPC2c) (AID 2284297).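 Further: O4-positive oligodendrocyte migration distance divided by radial glia migration distance.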 The method in brief:
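hNPC spheres (GW 16-19 cortex), PDL/laminin, DMEM/F12 3:1 + 1% N2, 37C. Dosing day 0–5, half feed day 3, DMSO ≤0.1%. Fixed 120 h; O4 ICC + Hoechst, HCI. Readout: mean oligodendrocyte distance from sphere edge / radial glia distance.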

Assay [8] is described as follows: IUF_NPC2a_radial_glia_migration_120hr: Leibniz Research Institute for Environmental Medicine (IUF) 120-hour Neural Progenitor Cell Migration Assay for Radial Glia Migration (NPC2a) (AID 2284298). The method in brief: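 Hoechst-stained nuclei imaged at 120 h; algorithm maps sphere core by densest nuclei, sets migration edge at density threshold, gives radial glia migration distance (um) per well vs DMSO. hNPC spheres (0.3 mm), PDL/laminin, DMEM/F12 3:1 + 1% N2.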

Assay [9] in a line: IUF_NPC2b_neuronal_migration_120hr: Leibniz Research Institute for Environmental Medicine (IUF) 120-hour Neural Progenitor Cell Migration Assay for Neuron Migration (NPC2b) (AID 2284300). The method in brief:
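hNPC spheres, PDL/laminin, DMEM:F12 3:1 + 1% N2, 37C/5% CO2; 7 concentrations + solvent control (DMSO ≤0.1%), 5 d exposure, half-feed day 3. Fix 120 h, TUBB3 ICC, HCI: mean neuron migration distance ÷ glia distance.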

A short description of assay [10]: IUF_NPC3_neuronal_differentiation_120hr: Leibniz Research Institute for Environmental Medicine (IUF) 120-hour Neuronal Differentiation Assay (NPC3) (AID 2284301). The gist of the method: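 Single 0.3 mm neurospheres from human fetal cortex were plated in differentiation medium containing test compound. Medium was half-replaced on day 3. After 120 h cells were fixed, immunostained and imaged, and neuronal fraction was scored against DMSO control.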

Assay [11] can be described thus: IUF_NPC4_neurite_length_120hr: Leibniz Research Institute for Environmental Medicine (IUF) 120-hour Neuronal Morphology Assay for Neurite Length (NPC4) (AID 2284302). The method in brief:
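Read-out is mean neurite length in µm of TUBB3-positive neurons, skeletonized from high-content fluorescence images after 120 h. Single 0.3 mm primary human neural progenitor spheres differentiated on poly-D-lysine/laminin under continuous compound exposure; DMSO was baseline.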

Read-out in another assay: CD69, CD69 (gene 969)
The assay is described as follows: BSK_LPS_CD69: BioMAP Diversity Plus: LPS Assay for CD69 Biomarker Activity (AID 2284303). The settings on record: primary human HUVEC with PBMC. The method in brief: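 Human umbilical vein endothelial cells co-cultured with PBMC under LPS stimulation, chemical exposure 24 h; cell-surface CD69 measured by ELISA and fitted in the positive direction versus DMSO.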

Assay [12] in a line: IUF_NPC5_oligodendrocyte_differentiation_120hr: Leibniz Research Institute for Environmental Medicine (IUF) 120-hour Oligodendrocyte Differentiation Assay (NPC5) (AID 2284304; active means hit-call score of the fitted dose curve at least 0.9, where 1 is the maximum;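 further: primary human fetal neural progenitor spheres plated to migrate and differentiate; share of O4-positive cells among Hoechst nuclei found by CNN image analysis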). The method in brief: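 hNPC spheres, fetal cortex GW 16-19; PDL/laminin, DMEM:F12 3:1 + 1% N2, 37C/5% CO2; 7 concentrations + solvent control, 5 d exposure, half-change day 3. Readout: %O4+ of Hoechst+ nuclei in migration area, CNN classification; DMSO baseline.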

Assay [13] is described as follows: IUF_NPC4_neurite_area_120hr: Leibniz Research Institute for Environmental Medicine (IUF) 120-hour Neuronal Morphology Assay for Neurite Area (NPC4) (AID 2284305; active means hit-call score of the fitted dose curve at least 0.9, where 1 is the maximum). The gist of the method: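 Neurite area is read out as the mean pixel area, excluding nuclei, of skeletonized TUBB3-positive neurons imaged after 120 h. Primary human neural progenitor spheres differentiated on poly-D-lysine/laminin with compound present from day 0. Activity was referenced to DMSO controls.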

Assay [14] is described as follows: IUF_NPC2-5_cytotoxicity_72hr: Cytotoxicity Assessment at 72 hours in the Leibniz Research Institute for Environmental Medicine (IUF) Neural Progenitor Cell Migration and Differentiation Assay for Cytotoxicity (NPC2-5) (AID 2284306; active means hit-call score of the fitted dose curve at least 0.9, where 1 is the maximum;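 further: LDH release into supernatant measured by resorufin fluorescence marking membrane damage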). The method in brief: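 Membrane integrity loss was scored from fluorescence (RFU) of resorufin generated by LDH in culture supernatant, 72 h after dosing. Differentiating human progenitor spheres received seven serial compound concentrations alongside a solvent control.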

A short description of assay [15]: IUF_NPC2-5_cytotoxicity_120hr: Cytotoxicity Assessment at 120 hours in the Leibniz Research Institute for Environmental Medicine (IUF) Neural Progenitor Cell Migration and Differentiation Assay (NPC2-5) (AID 2284307; active means hit-call score of the fitted dose curve at least 0.9, where 1 is the maximum;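 further: LDH released into supernatant as membrane damage marker via resorufin fluorescence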). The gist of the method: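 hNPC spheres on PDL/laminin, N2 medium, 37C; 7 concs + solvent control, DMSO ≤0.1%; 5-day exposure, half medium changed day 3. LDH in supernatant at 120 h, resazurin→resorufin fluorescence, gain-of-signal.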

A short description of assay [16]: IUF_NPC2-5_cell_number_120hr: Cell Number Assessment at 120 hours in the Leibniz Research Institute for Environmental Medicine (IUF) Neural Progenitor Cell Migration and Differentiation Assay (NPC2-5) (AID 2284308).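 Further: count of Hoechst-stained nuclei in migration zone around plated human neural progenitor spheres.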 The method in brief: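 Hoechst-stained nuclei within the migration area were counted by automated high content imaging after 120 h. Single hNPC spheres differentiated on poly-D-lysine/laminin in DMEM/F12 (3:1) with 1% N2, compound present throughout, DMSO ≤0.1%.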

The nature of assay [17]: IUF_NPC2-5_viability_120hr: Viability Assessment at 120 hours in the Leibniz Research Institute for Environmental Medicine (IUF) Neural Progenitor Cell Migration and Differentiation Assay (NPC2-5) (AID 2284312). The gist of the method:
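Alamar blue resorufin fluorescence read after 5 days of differentiation, with compound present from day 0 and replenished at day 3. Primary hNPC spheres on laminin-coated plates, 37C; seven concentrations plus solvent control, fitted against DMSO.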

Assay [18] is described as follows: CCTE_Mundy_HCI_iCellGluta_NOG_NeuriteLength: CCTE's Neurite Outgrowth Assay in iCellGluta cells for Neurite Length, Mundy Lab (AID 2284318; active means hit-call score of the fitted dose curve at least 0.9, where 1 is the maximum). The gist of the method:
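Automated high-content imaging of betaIII-tubulin (Alexa Fluor-488) and Hoechst-stained cells gave neurite length, normalized to the DMSO baseline.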

The nature of assay [19]: IUF_NPC1_cytotoxicity_72hr: Cytotoxicity Assessment at 72 hours in the Leibniz Research Institute for Environmental Medicine (IUF) Neural Progenitor Cell Proliferation Assay (NPC1) (AID 2284332; active means hit-call score of the fitted dose curve at least 0.9, where 1 is the maximum;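 further: rising LDH signal means more cytotoxicity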). The method in brief: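 Spheres of primary human neural progenitors are plated one per well on day 0 in growth-factor medium and dosed at once. After three days at 37C, supernatant LDH is measured fluorimetrically via resazurin reduction.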

Assay [20] can be described thus: CCTE_Mundy_HCI_iCellGluta_NOG_NeuriteCount: CCTE's Neurite Outgrowth Assay in iCellGluta cells for Neurite Count, Mundy Lab (AID 2284342; active means hit-call score of the fitted dose curve at least 0.9, where 1 is the maximum;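 further: chemical exposure about 48 hours starting 2 hours after plating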).

As usually defined, the AC50 is the concentration giving half of the maximal activity seen.

Turning to `[Cd+2].[Cl-].[Cl-]`, the outcome with KRT18 (gene 3875) was “inactive”; in assay [6], “inactive”; with CD69, CD69 (gene 969), “inactive”; in assay [19] it was “inactive”. Moreover, the AC50 in assay [1] was 32 µM (active) and 27.7 µM (active); in assay [2] it was 10.9 µM (active) and 13.8 µM (active); in assay [3], 4.82 µM (active) and 1.76 µM (active); in assay [4] it was 9.72 µM (active) and 13.9 µM (active); in assay [5], 3.97 µM (active) and 2.93 µM (active); in assay [7], 15.1 µM (active). The AC50 is 8.38 µM (active) in [8]; 17.7 µM (active) in assay [9]; 0.00342 µM (active) in assay [10]; 7.58 µM (active) in [11]; 7.19 µM (active) with CD69, CD69 (gene 969); 17.5 µM (active) in [12]. Moreover, the concentration at half-maximal activity (AC50) was 15.6 µM (active) in [13]; 13.5 µM (active) in [14]; 11.2 µM (active) in [15]; 4.7 µM (active) in assay [16]; 6.4 µM (active) in assay [17]; 10.8 µM (active) in assay [18]. Moreover, in assay [20], the AC50 is 11.4 µM (active).
